Structures are written as SMILES. The whole screen tested about 69,000 compounds, of which about 8,600 (12%) showed an effect of 50% or more. The sample as a whole holds a higher share of strong results than the screen did.

The subject of the assay is Plasmodium berghei. Put plainly: Screen against P. berghei liver stage (PbLuc), transformed with Luciferase, at 10uM. To be noted: tested at 10 uM. It counts as functional, HepG2.
Consider `CN(CC(=O)N1CCC(Oc2ccc(C(F)(F)F)cn2)CC1)S(C)(=O)=O`, for which the INHIBITION stood at -20.5%. The figure for `COc1ccc(CCN2C(=O)O[C@@H]3CN(C4CCOCC4)C[C@@H]32)cc1` is -5.12%.

Regarding `CCC(CC)(CNC(=O)OC(C)(C)C)NC(=O)C1CC1`, the INHIBITION is reported as -120%. For `Cc1cnc(C(=O)NCC2CCOc3ccccc3C2)cn1` (centres undefined) the value was 24.4%. For `CC(NC(=O)CCCC(=O)c1cccs1)c1nnc2n1CCC2` (centres undefined) the value was 7.12%. The figure for `CCN(CC(F)(F)F)C(=O)C1CCCN(Cc2cscn2)C1` (centres undefined) is -116%; for `N#Cc1c(Cl)nsc1NCc1cccnc1OCC(F)(F)F` it is 88.5%; for `NC(=O)c1cc2c(nc1-c1ccoc1)CCC2` it is 30.3%. Regarding `Cc1cc(C)n(CCNc2ncnc3c2NC(=O)CN3)n1`, the INHIBITION is 44.1%.

Regarding `O=C(c1csc2nc(-c3ccc(Cl)cc3)cn12)N1CCCC(CO)C1` (centres undefined), the INHIBITION is recorded as -16.6%. For the compound `CCS(=O)(=O)N1CC[C@@H]2[C@H](CC1)N(CC(C)C)CCS2(=O)=O`, the INHIBITION is -34.6%. The figure for `CCN(CC)c1ncccc1CNCc1cc2ccccc2s1` is 5.91%; for `CCC[C@H]1CN(S(=O)(=O)c2ccccc2)C[C@@H]1N` it is -2.34%; for `CC(=O)c1ccc(OCC(=O)NS(=O)(=O)c2ccc(Cl)s2)cc1` it is 36.8%. For the compound `Cn1ncc2c(NCC(=O)N3CCNCC3)nc(C(C)(C)C)nc21`, the INHIBITION is 16.8%. As for `Cc1cccc(CN2CCCC3(CCN(C4CCSCC4)C3)C2=O)c1` (centres undefined), the INHIBITION is 39.9%. In the case of `CS(=O)(=O)N[C@@H]1CN(C(=O)c2cc3ccccc3s2)C[C@H]1O`, the INHIBITION is recorded as -19.7%. Regarding `CCc1nnsc1C(=O)N1CCOC(c2nc(C)n[nH]2)C1` (centres undefined), the INHIBITION was 51.3%. For `CC(=O)Nc1ccc(OCc2noc(C(=O)N3CCCCC3)n2)cc1` the value was 17.1%; for `Cc1ccc(CNCC2Cn3nncc3CO2)o1` (centres undefined), 43.9%. The figure for `CN(Cc1ccccc1OC(F)(F)F)C(=O)C1CC1` is 82.7%; for `c1ccc(-c2noc(CN3CCCC(Cn4cncn4)C3)n2)nc1` (centres undefined) it is -23.8%. Consider `O=C([C@H]1C[C@H]2OCC[C@H]2N(CC2CC2)C1)N1CCCC1`, for which the INHIBITION was 82.2%. The figure for `O=c1ccc2c(n1CC1CC1)CCC(NS(=O)(=O)C1CC1)C2` (centres undefined) is 14.8%; for `CCc1nc(-c2ccc(NC(=O)N3CCCC3)cc2)no1` it is -81%. For `CC(=O)N1CC[C@H]2OCC[C@@H](C(=O)Nc3cccnc3C)[C@@H]2C1` the value was -1.28%; for `Cc1nnc(CN2CCCC2c2ccsc2)o1` (centres undefined), 53.9%; for `Cc1ccc(CNC(=O)c2ccc(=O)n(C)n2)c(OC2CCCC2)c1`, 5.91%. For `Cc1oc(C(=O)O)cc1S(=O)(=O)Nc1ccc(Cl)cc1F` the value was -20.2%; for `COc1ccccc1C(=O)N1CCC(O)(c2cccc(C)c2C)CC1`, 24.2%; for `CC(C)(C)OC(=O)N[C@@H]1C[C@@H](O)CN(C(=O)c2ccc(F)cc2)C[C@H]1O`, 6.26%.

Regarding `CC(=O)NCC(=O)N1CCC(C2CCN(Cc3ccc(Cl)cc3)C2)CC1` (centres undefined), the INHIBITION is on record as 26.9%.

`CCN(CC)S(=O)(=O)N(CC)Cc1ccc2c(c1)OCCO2`: the INHIBITION was determined as -19.9%. For the compound `Cn1ncc2c1CN(Cc1cccnc1)CC2COCC1CC1` (centres undefined), the INHIBITION is 53.5%. The figure for `c1ccn(Cc2nnc3n2CCCN(Cc2ccoc2)C3)c1` is -13.1%; for `COC(=O)CNC(=O)c1c(-n2cnnn2)sc2c1CCCC2` it is -5.59%; for `COCc1cnc2n1CCN(C(=O)c1cc3cc(Cl)ccc3o1)C2C` (centres undefined) it is 46.6%. The figure for `CC(Oc1ccccc1)C(=O)N1CCCN(Cc2cscn2)CC1` (centres undefined) is 27.25%; for `CN(C)CC1CN(C(=O)Cc2ccccc2)Cc2nccn2C1` (centres undefined) it is 31.6%. As to `O=C(O)c1cnc(N2CCC(O)CC2)nc1COc1ccc(F)cc1`, the INHIBITION is given as 46.1%.

As to `CCc1nnc(NC(=O)CCN2CC=C(c3cnn(C)c3)CC2)s1`, the INHIBITION worked out at 60.2%. The figure for `CC(C)c1ncc2c(n1)CN(CCCc1nc3ccccc3o1)CC2` is 40.9%; for `Cc1ncc(CNC(=O)N(C)Cc2ccc([S+](C)[O-])cc2)s1` (centres undefined) it is 40.5%; for `CC(C)(C)n1ncc2c(=O)n(CC(=O)NCCc3ccccc3)cnc21` it is -25.4%.

On to `O=C(Cc1ccccc1Cl)Nc1ccn(CCN2CCOCC2)n1`, for which the INHIBITION amounted to 45.8%.

Turning to `CCc1nc(C)cc(N2CCN(C(=O)[C@@H]3C[C@H]4C=C[C@@H]3C4)CC2)n1`, the INHIBITION worked out at -2.09%. For the compound `O=C(c1cccnc1)N1CCn2nnc(COc3ccccn3)c2C1`, the INHIBITION was determined as 41.6%. The figure for `O=C(NCc1cnn2cccnc12)c1cccc(CC2CCNCC2)c1` is 77.7%; for `Cc1nc(C2CCCN(C(=O)CO)C2)cc(N2CCOCC2)n1` (centres undefined) it is -1.53%; for `Cc1ccc(C(=O)NCC(O)c2ccc(Cl)s2)c(=O)[nH]1` (centres undefined) it is 37.2%. For `CN(C)C(=O)CN1CCC2(CC1)CC(=O)c1ccc3ccccc3c1O2` the value was 41.1%; for `COc1cccc(N2CCN(Cc3cc(C)cc(F)c3)CC2=O)c1`, 11.3%; for `Cn1ccc(C(=O)N2CCOC(c3ccccn3)C2)cc1=O` (centres undefined), -5.71%. Take `CC(=O)N1CCC2(CCCN2Cc2cnn(C)c2)CC1`: the INHIBITION turned out to be -26%. For the compound `Cc1noc([C@@]23CCO[C@@H]2CCN(S(=O)(=O)c2cccnc2)C3)n1`, the INHIBITION was 44.8%.

For the compound `Cc1ncc2c(n1)CN(CC(=O)NCCOc1ccccc1)CC2`, the INHIBITION is recorded as -3.7%. For `COCCn1ccnc1C1CCCN(c2ncnc3c(C)csc23)C1` (centres undefined) the value was -0.529%. As for `CCc1n[nH]c(C(=O)N2CCN(c3ccc4ccccc4c3)CC2)c1C`, the INHIBITION is listed as 61.1%. For `CCCS(=O)(=O)NCC1OCCc2cn(CC3CCOCC3)nc21` (centres undefined) the value was 55.5%; for `Cc1ccc(C)c2c(C)c(C(=O)NCCCn3cnnc3)[nH]c12`, -56.7%; for `Cn1nc(C2CCCNC2)c2c(C(=O)NC3CC3)cc(C3CC3)nc21` (centres undefined), 52.4%.

In the case of `CC1CC(=O)c2cc(C(=O)N3CCc4ccccc43)c(=O)[nH]c2C1` (centres undefined), the INHIBITION is recorded as 21.5%.

For the compound `Cc1cc(N2CCCC2c2cncc(N(C)C)n2)ncn1` (centres undefined), the INHIBITION was 14.7%. For `Cc1ncsc1CN1CCOC(C)(C(=O)N(C)C)C1` (centres undefined) the value was 21.1%; for `O=C(CCn1c(=O)oc2ccccc21)NCC(O)c1ccc(F)c(F)c1` (centres undefined), -12.5%; for `COc1cc(N2CCN(Cc3ccc(C)o3)C(CCO)C2)nc(N)n1` (centres undefined), 35.2%. For `CN1C(=O)[C@@H]2CC[C@H]1CN(C(=O)c1csc(Cc3ccccc3)n1)C2`, the INHIBITION is listed as 35.3%. For the compound `CS(=O)(=O)N1CC[C@]2(C[C@H](Oc3ccccn3)CO2)C1`, the INHIBITION came out at -23.4%.

Consider `O=C(NCC1CCCN1Cc1ccccc1)NCC1(O)CCC1` (centres undefined), for which the INHIBITION is 53.8%.

Values taken from ChEMBL document CHEMBL4513216, “Probing the Open Global Health Chemical Diversity Library for Multistage-Active Starting Points for Next-Generation Antimalarials” (ACS Infect Dis, 2020).
